In paper PMC4081100, “A DNA-binding-site landscape and regulatory network analysis for NAC transcription factors in Arabidopsis thaliana” one finds binding signal data, which are given here for six sequences.

Holding throughout (test): universal protein binding microarray (PBM); transcription factors of Arabidopsis thaliana; high values mean tight binding
For one test, the target named is T1, GST-ANAC092(1-176) (Arabidopsis thaliana, UniProt Q9FKA0 1-176).
T1 sequence: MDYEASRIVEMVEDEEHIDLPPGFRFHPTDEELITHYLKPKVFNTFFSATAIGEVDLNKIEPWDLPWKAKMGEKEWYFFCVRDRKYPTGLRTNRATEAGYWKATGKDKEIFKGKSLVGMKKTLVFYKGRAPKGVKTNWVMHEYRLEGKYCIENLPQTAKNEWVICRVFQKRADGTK
Particulars: protein: recombinant; tags: GST; chain copies: 2; dsDNA, one strand shown. In short, it runs like this: (§1)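 Binding is expressed as the normalised enrichment score (E-score). Proteins carrying a GST tag, whether NAC-domain, full-length or DNA-binding-domain forms, were induced in cells, and zinc acetate was added for zinc-finger proteins. After purification on glutathione–Sepharose 4B and quantification by A280 or anti-GST western blot, each was applied in duplicate at 200 to 500 nM final to custom all-10-mer Agilent 4 × 180K arrays made double-stranded by primer extension. Gapped and ungapped 8-mers were scored.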

For another test, the target named is GST-NTL6(1-168) (Arabidopsis thaliana, UniProt Q9SCK6 1-168). The following applies: protein: recombinant; tags: GST; chain copies: 2; dsDNA, one strand shown. In short, it runs like this:
as §1

The next test deals with T2, GST-ANAC019 NAC domain (Arabidopsis thaliana, UniProt Q9C932 14-162).
T2 sequence: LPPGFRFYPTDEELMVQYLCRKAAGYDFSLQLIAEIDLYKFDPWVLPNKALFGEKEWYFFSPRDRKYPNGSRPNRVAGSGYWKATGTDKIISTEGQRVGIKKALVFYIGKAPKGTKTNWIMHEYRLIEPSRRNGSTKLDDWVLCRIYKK
Particulars: protein: recombinant; tags: GST; chain copies: 2; dsDNA, one strand shown. The method, boiled down:
as §1

A further test has as its target T3, GST-ANAC055(1-171) (Arabidopsis thaliana, UniProt Q9LDY8 1-171).
T3 sequence: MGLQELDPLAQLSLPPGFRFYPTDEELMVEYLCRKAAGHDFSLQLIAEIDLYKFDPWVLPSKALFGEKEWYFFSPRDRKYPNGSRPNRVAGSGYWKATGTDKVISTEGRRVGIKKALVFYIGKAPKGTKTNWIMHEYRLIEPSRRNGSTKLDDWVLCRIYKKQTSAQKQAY
Particulars: protein: recombinant; tags: GST; chain copies: 2; dsDNA, one strand shown. The method, boiled down: as §1

The target of a further test is T4, GST-ATAF1 NAC domain (Arabidopsis thaliana, UniProt Q39013 7-158).
T4 sequence: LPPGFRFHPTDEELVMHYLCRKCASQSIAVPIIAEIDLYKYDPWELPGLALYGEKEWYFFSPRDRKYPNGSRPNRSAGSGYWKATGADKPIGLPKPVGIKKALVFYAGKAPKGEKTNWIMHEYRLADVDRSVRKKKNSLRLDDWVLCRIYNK
Particulars: protein: recombinant; tags: GST; chain copies: 2; dsDNA, one strand shown. The method, boiled down: as §1

The target of test [1] is T5, GST-ANAC092(1-285) full length (Arabidopsis thaliana, UniProt Q9FKA0 1-285).
T5 sequence: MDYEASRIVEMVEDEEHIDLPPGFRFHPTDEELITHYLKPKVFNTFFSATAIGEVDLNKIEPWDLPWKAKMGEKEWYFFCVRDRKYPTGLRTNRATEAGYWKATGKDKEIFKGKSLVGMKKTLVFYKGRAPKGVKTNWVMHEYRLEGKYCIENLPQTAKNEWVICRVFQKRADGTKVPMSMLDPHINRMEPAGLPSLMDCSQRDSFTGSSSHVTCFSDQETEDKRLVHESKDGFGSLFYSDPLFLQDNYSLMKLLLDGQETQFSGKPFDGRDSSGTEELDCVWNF
Particulars: protein: recombinant; tags: GST; chain copies: 2; dsDNA, one strand shown. In short, it runs like this: as §1

Another test concerns the target T6, GST-NAP(1-166) (Arabidopsis thaliana, UniProt O49255 1-166).
T6 sequence: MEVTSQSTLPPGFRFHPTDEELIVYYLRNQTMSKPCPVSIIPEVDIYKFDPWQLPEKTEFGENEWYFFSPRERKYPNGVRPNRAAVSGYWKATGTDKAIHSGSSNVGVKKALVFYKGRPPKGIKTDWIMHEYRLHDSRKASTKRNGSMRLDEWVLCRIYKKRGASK
Particulars: protein: recombinant; tags: GST; chain copies: 2; dsDNA, one strand shown. The method, boiled down: as §1

A further test has as its target T7, GST-NST2(1-184) (Arabidopsis thaliana, UniProt Q9M274 1-184).
T7 sequence: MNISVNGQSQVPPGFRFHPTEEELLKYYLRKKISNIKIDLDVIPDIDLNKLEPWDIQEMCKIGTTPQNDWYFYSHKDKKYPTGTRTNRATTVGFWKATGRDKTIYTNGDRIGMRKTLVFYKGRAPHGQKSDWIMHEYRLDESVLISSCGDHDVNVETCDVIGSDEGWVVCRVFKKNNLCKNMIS
The following applies: protein: recombinant; tags: GST; chain copies: 2; dsDNA, one strand shown. In short, it runs like this:
as §1

Another test deals with T8, GST-NTL8 NAC domain (Arabidopsis thaliana, UniProt Q9XIN7 14-156).
T8 sequence: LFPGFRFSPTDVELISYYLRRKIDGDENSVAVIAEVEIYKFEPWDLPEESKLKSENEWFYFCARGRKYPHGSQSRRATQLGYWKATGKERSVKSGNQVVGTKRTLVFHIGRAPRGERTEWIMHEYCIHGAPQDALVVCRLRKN
The following applies: protein: recombinant; tags: GST; chain copies: 2; dsDNA, one strand shown. In short, it runs like this:
as §1

The next test addresses T9, GST-SND1(1-203) (Arabidopsis thaliana, UniProt Q9LPI7 1-203).
T9 sequence: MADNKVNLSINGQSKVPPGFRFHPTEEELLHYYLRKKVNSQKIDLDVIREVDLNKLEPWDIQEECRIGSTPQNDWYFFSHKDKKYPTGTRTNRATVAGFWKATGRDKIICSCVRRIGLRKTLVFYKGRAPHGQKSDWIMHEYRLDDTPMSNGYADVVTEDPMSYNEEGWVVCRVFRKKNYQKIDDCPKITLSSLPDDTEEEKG
The following applies: protein: recombinant; tags: GST; chain copies: 2; dsDNA, one strand shown. The method, boiled down: as §1

In the next test the target is T10, GST-VND3 NAC domain (Arabidopsis thaliana, UniProt Q9FH59 12-162).
T10 sequence: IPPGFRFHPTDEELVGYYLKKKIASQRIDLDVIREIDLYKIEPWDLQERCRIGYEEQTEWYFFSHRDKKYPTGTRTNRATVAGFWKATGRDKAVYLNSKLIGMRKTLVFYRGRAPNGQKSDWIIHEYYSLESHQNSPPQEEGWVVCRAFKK
The following applies: protein: recombinant; tags: GST; chain copies: 2; dsDNA, one strand shown. The method, boiled down: as §1

The next test has as its target T11, GST-VND7 NAC domain (Arabidopsis thaliana, UniProt Q9C8W9 9-158).
T11 sequence: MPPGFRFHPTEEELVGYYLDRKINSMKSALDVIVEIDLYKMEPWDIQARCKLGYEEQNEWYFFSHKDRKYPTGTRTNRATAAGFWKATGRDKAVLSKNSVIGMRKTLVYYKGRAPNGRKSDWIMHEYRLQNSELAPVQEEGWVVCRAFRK
The following applies: protein: recombinant; tags: GST; chain copies: 2; dsDNA, one strand shown. The method, boiled down:
as §1

The target in another test is GST-WRKY1(266-371) (Arabidopsis thaliana, UniProt Q9SI37 266-371). Particulars: protein: recombinant; tags: GST; dsDNA, one strand shown. In short, it runs like this: as §1
Chain of GST-WRKY1(266-371) (Q9SI37 266-371): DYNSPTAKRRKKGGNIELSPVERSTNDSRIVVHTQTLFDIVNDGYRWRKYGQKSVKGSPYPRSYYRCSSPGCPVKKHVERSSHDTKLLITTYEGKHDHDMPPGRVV

Chain of GST-NTL6(1-168) (Q9SCK6 1-168): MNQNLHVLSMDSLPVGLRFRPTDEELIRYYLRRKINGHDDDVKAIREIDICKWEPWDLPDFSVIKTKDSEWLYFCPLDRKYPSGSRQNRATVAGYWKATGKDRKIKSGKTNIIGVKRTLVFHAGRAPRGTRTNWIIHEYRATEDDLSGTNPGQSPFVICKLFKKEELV

As for GTACGTCA, the binding signal with GST-ANAC092(1-176) was 0.441 E-score; with GST-NTL6(1-168) it was 0.0743 E-score; with GST-ANAC019 NAC domain, 0.413 E-score; in the test with GST-ANAC055(1-171) it was 0.295 E-score; in the test with GST-ATAF1 NAC domain, 0.366 E-score; in [1] it was 0.45 E-score. Besides, the binding signal turned out to be 0.363 E-score in the test with GST-NAP(1-166); 0.244 E-score with GST-NST2(1-184); 0.149 E-score with GST-NTL8 NAC domain; 0.422 E-score with GST-SND1(1-203); 0.38 E-score with GST-VND3 NAC domain; 0.373 E-score with GST-VND7 NAC domain. In addition, the binding signal with GST-WRKY1(266-371) came out at 0.228 E-score.

Take GTACGTAA: the binding signal with GST-ANAC092(1-176) was determined as 0.432 E-score; in the test with GST-NTL6(1-168), 0.174 E-score; with GST-ANAC019 NAC domain, 0.463 E-score; with GST-ANAC055(1-171), 0.42 E-score; with GST-ATAF1 NAC domain, 0.408 E-score; in test [1], 0.441 E-score. Moreover, the binding signal with GST-NAP(1-166) stood at 0.419 E-score; with GST-NST2(1-184), 0.276 E-score; with GST-NTL8 NAC domain, 0.167 E-score; with GST-SND1(1-203), 0.337 E-score; in the test with GST-VND3 NAC domain, 0.417 E-score; with GST-VND7 NAC domain, 0.44 E-score. Besides, the binding signal with GST-WRKY1(266-371) was determined as 0.0843 E-score.

On to GATACGTA, for which the binding signal in the test with GST-ANAC092(1-176) turned out to be 0.381 E-score; with GST-NTL6(1-168), 0.0687 E-score; in the test with GST-ANAC019 NAC domain, 0.428 E-score; with GST-ANAC055(1-171) it was 0.415 E-score; with GST-ATAF1 NAC domain, 0.341 E-score; in [1], 0.385 E-score. For the same sequence, the binding signal with GST-NAP(1-166) stood at 0.458 E-score; in the test with GST-NST2(1-184), 0.253 E-score; in the test with GST-SND1(1-203), 0.257 E-score; with GST-VND3 NAC domain it was 0.405 E-score; with GST-VND7 NAC domain it was 0.424 E-score; in the test with GST-WRKY1(266-371), 0.0663 E-score.

As to ACACGACA, the binding signal with GST-ANAC092(1-176) turned out to be 0.421 E-score; with GST-NTL6(1-168) it was 0.0953 E-score; with GST-ANAC019 NAC domain, 0.452 E-score; with GST-ANAC055(1-171) it was 0.438 E-score; with GST-ATAF1 NAC domain, 0.339 E-score; in test [1], 0.417 E-score. In addition, the binding signal with GST-NAP(1-166) amounted to 0.36 E-score; with GST-NST2(1-184), 0.19 E-score; with GST-NTL8 NAC domain, 0.0912 E-score; with GST-SND1(1-203), 0.14 E-score; with GST-VND3 NAC domain it was 0.399 E-score; with GST-VND7 NAC domain it was 0.424 E-score. Also, the binding signal with GST-WRKY1(266-371) is 0.0821 E-score.

Consider TAACGTAA, for which the binding signal stood at 0.452 E-score with GST-ANAC092(1-176); 0.135 E-score with GST-NTL6(1-168); 0.25 E-score in the test with GST-ANAC019 NAC domain; 0.254 E-score in the test with GST-ANAC055(1-171); 0.34 E-score with GST-ATAF1 NAC domain; 0.449 E-score in [1]. Besides, the binding signal with GST-NAP(1-166) was determined as 0.309 E-score; with GST-NST2(1-184) it was 0.402 E-score; with GST-NTL8 NAC domain, 0.174 E-score; with GST-SND1(1-203), 0.488 E-score; with GST-VND3 NAC domain, 0.375 E-score; with GST-VND7 NAC domain, 0.413 E-score. In the test with GST-WRKY1(266-371), the binding signal worked out at 0.0682 E-score.

AACGTAAA: the binding signal with GST-ANAC092(1-176) was found to be 0.254 E-score; with GST-NTL6(1-168) it was 0.0913 E-score; in the test with GST-ANAC019 NAC domain, 0.175 E-score; in the test with GST-ANAC055(1-171), 0.241 E-score; with GST-ATAF1 NAC domain it was 0.298 E-score; in [1], 0.342 E-score. Also, the binding signal was 0.24 E-score with GST-NAP(1-166); 0.36 E-score with GST-NST2(1-184); 0.436 E-score in the test with GST-SND1(1-203); 0.252 E-score in the test with GST-VND3 NAC domain; 0.248 E-score with GST-VND7 NAC domain; 0.165 E-score in the test with GST-WRKY1(266-371).
